Vaccinia Venus: inhibitors of vaccinia virus (Venus reporter); Vaccinia virus Venus reporter expression, fluorescence; 0.46% of 330,000 active; AID 720580; Potency, µM (titrated, usually from 36.5 µM), without a hit: at the highest dose activity change, negative = inhibition, usual class: inhibitors; calls by dose curve; tested in A549 cells; note: potency is the fitted concentration of half-maximal effect; nearly all actives have a fitted effect of over 30% in size
LASV entry inh: blocks Lassa virus binding to or entry into cells; Lassa virus pseudotype entry inhibition, cell reporter; Potency, µM (doses to about 37.9 µM), inactives show at the top dose activity change, negative = inhibition, actives largely listed as inhibitors; 1.2% of 300,000 active; AID 540256; calls by dose curve; tested in HEK293 cells; note: potency is the fitted concentration of half-maximal effect; nearly all actives have a fitted effect of over 50% in size
Marburg entry inh: blocks Marburg virus binding to or entry into cells | Marburg virus pseudotyped entry inhibition, cell reporter | Potency, µM (doses to about 37.8 µM), for inactives: at the highest dose activity change, negative = inhibition, hits mostly inhibitors | 1.8% of 300,000 active; calls by dose curve; tested in HEK293 cells; note: potency is the fitted concentration of half-maximal effect
FMDV inh: foot and mouth disease virus antiviral activity. FMDV antiviral cell-based qHTS. Potency, µM (titrated, usually from 57.9 µM), without a hit: at the highest dose activity change, negative = inhibition, most hits filed as inhibitors. 1.2% of 410,000 active. AID 1159524; calls by dose curve; tested in HEK293T cells; note: read-out not given here; potency is the fitted concentration of half-maximal effect; nearly all actives have a fitted effect of over 45% in size
HCMV antiviral: inhibitors of human cytomegalovirus; HFF cells, HCMV-luciferase reporter, 72 h; active compounds read low; activity change, negative = inhibition, % at 57.5 µM; 4.5% of 410,000 active; in the data active = activity change below about -60%; inconclusive = no clear call, values can overlap the other calls; inactive = above about -39%
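Steps: HFFs plated, 16 h 37C; compounds added; HCMV-luciferase added to MOI 1 PFU/cell; 72 h 37C; OneGlo reagent, 5 min room temperature; luminescence read, normalized to controls.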
VACV mCherry inh: inhibitors of vaccinia virus infection (mCherry reporter signal); Vaccinia virus mCherry reporter infection, fluorescence; 0.63% of 310,000 active; Potency, µM (highest dose often 36.5 µM), for the others: top-dose activity change, negative = inhibition, hits mostly inhibitors; calls by dose curve; tested in A549 cells; note: potency is the fitted concentration of half-maximal effect; nearly all actives have a fitted effect of over 35% in size
* marks the source's active call; other numbers are inactive results; i = inactive; ? = inconclusive; . = not tested or not shown; [ ] = another dose, or the depositor's remark. Hits are enriched below; roughly 6.5% of the tested compounds scored in any of these assays. % is set by controls: 0 for no effect and ±100 for the full control effect.

SMILES	Vaccinia Venus	LASV entry inh	Marburg entry inh	FMDV inh	HCMV antiviral	VACV mCherry inh
CN1C/C(=C/c2ccc(B(O)O)cc2)C(=O)/C(=C/c2ccc(B(O)O)cc2)C1	.	.	.	28.2µM*	.	.
COc1ccc(C(=O)CN2CCN(c3ccc(F)cc3)CC2)cc1OC	-1.1%	25.2%	0.1%	-9.4%	?	-10.3%
CCn1cc(C(=O)NCCCOC)c(=O)c2cc(S(=O)(=O)N(C)C3CCCCC3)ccc21	-6.4%	6.0%	-13.2%	-18.7%	-36.4	-17.2%
CCCCC1C(=O)N(c2ccccc2)N(c2ccccc2)C1=O	-9.7%	1.5%	?	0.0%	?	-8.5%
CN1/C(=C\C(=S)NC(=O)c2cccc(Br)c2)C(C)(C)c2ccccc21	34.2%	-1.1%	?	?	-95.6*	i
COc1cc(Cn2c3ccc(NC(=O)NCCc4ccccc4)cc3c(=O)n2C)ccc1F	-15.8%	.	.	14.5%	-68.0*	16.6%
CN1CCN(C(=O)N2c3ccccc3C=Cc3ccccc32)CC1	-16.2%	?	10µM*	22.4%	-2.3	-1.4%
COC(=O)c1ccc2c(=O)n(CCCCCC(=O)NC3CCCCC3)c(=O)[nH]c2c1	.	.	.	.	-21.6	.
COc1ccc(OCC(=O)NCc2ccc3c(c2)CCN3C(=O)c2cccc(C)c2)cc1	-23.9%[7.34 µM]	?	.	-26.4%	?	?
COCCCN(Cc1ccco1)C(=O)c1cc2c(s1)-c1ccccc1OC2	-21.9%	.	15.7%[46.1 µM]	20.3%	-35.2	-14.4%
CCOC(=O)C(NC(=O)CC(C)C)(Nc1sc(C)c(CC)c1C#N)C(F)(F)F (stereo unspecified)	-8.7%	-6.6%	14.1%	9.4%	-39.5	-12.4%
CCCC1C(=O)n2c(nc3ccccc32)N=C1C (stereo unspecified)	.	.	23.7%	.	.	.
Fc1ccc(NC(=S)NCCc2ccc(Cl)cc2)cc1	-16.2%	20.2%	?	27.0%	-68.8*	i
CC(=O)N(C1=C(Cl)C(=O)c2ccccc2C1=O)C1CCCCC1	?	12.6µM*	?	?	-103.4*	?
COc1ccc(-c2noc(-c3ccc(NC4CCCCC4)c([N+](=O)[O-])c3)n2)cc1	-2.3%	18.9%[46.1 µM]	-8.5%[46.1 µM]	-24.3%	5.3	1.5%
Cc1csc2c(NC3CCN(Cc4ccccc4)CC3)ncnc12	-27.9%	-13.7%[46.1 µM]	2.82µM*	-14.5%	-18.2	-21.1%
O=[N+]([O-])c1ccc(Sc2ncccn2)c([N+](=O)[O-])c1	?	?	?	14.1µM*	-97.2*	?
CC(=O)Nc1cc(-c2cccc(C(=O)NCCN(C)C)c2)cn2c(-c3cccc(C(F)(F)F)c3)cnc12	?	.	.	-20.6%	-99.6*	?
Cc1cccc(OCC(=O)OCc2cc(=O)n3nc(C4CCCCC4)sc3n2)c1	-6.8%	9.1%[46.1 µM]	.	-0.6%	23.3	-4.5%
Cc1csc(N/N=C/c2c(F)cccc2Cl)n1	5.01µM*	8.2%	15.0%	44.9%	49.1	3.55µM*
O=C(NCc1ccncc1)c1cnn(-c2nccc(-c3cc4ccccc4o3)n2)c1C1CC1	-11.4%	.	.	-19.4%	.	-16.6%
Brc1ccc(-c2cn3nc4c(nc3n2)CCCC4)cc1	-7.2%	?	5.01µM*	?	?	i
COCCCNC(=O)c1oc2c(c1C)-c1nn(Cc3ccc(Cl)cc3)cc1CC2	-19.9%	-12.4%[46.1 µM]	.	-28.1%	-17.0	-29.5%
CC1(C)C=Cc2c(ccc3c2OC[C@H](c2ccc(O)cc2O)C3)O1	?	.	.	-0.3%	?	-29.4%
CNC(=O)C1CC(=O)N(CCc2ccc(C)cc2)C1 (stereo unspecified)	-6.1%	5.3%[46.1 µM]	?	14.2%	-69.5*	-13.5%
SMILES	Vaccinia Venus	LASV entry inh	Marburg entry inh	FMDV inh	HCMV antiviral	VACV mCherry inh
CC(=O)N(c1cc(C)ccc1C)c1ccccc1[N+](=O)[O-]	-16.5%	19.3%[46.1 µM]	?	-13.4%	-63.2*	-10.9%
CC(=NN=C(C)c1ccc(O)cc1)c1ccc(O)cc1	-7.4%	-23.7%[46.1 µM]	-0.6%[46.1 µM]	7.0%	9.3	-30.0%
CCN(CC)CC(O)c1cccn1-c1ccc(CNC(=O)NC(C)C)cc1 (stereo unspecified)	.	-7.4%	-5.4%	-2.9%	-65.9*	.
CCn1ncc(C2=NOC(C(=O)Nc3c(C)nn(Cc4ccc(F)cc4)c3C)C2)c1C (stereo unspecified)	-12.5%	.	.	-1.6%	-60.6*	i
O=C(/C(=C/O)N=Nc1ccc(Cl)cc1)c1ccncc1	?	?	?	31.6µM*	-6.2	.
COc1ccccc1N1CCN(CCCCNC(=O)c2ccc3ccccc3c2)CC1	-10.6%	.	8.91µM*	?	-6.7	i
COc1ccccc1-c1nccc(NCc2cccs2)n1	.	.	.	-22.7%	.	.
Cc1cc(C(=O)COC(=O)c2ccc(N)c([N+](=O)[O-])c2)c(C)n1Cc1ccc2c(c1)OCO2	-7.2%[7.34 µM]	.	.	-5.9%	-24.5	-21.4%[7.34 µM]
CN1C/C(=C/c2cccnc2)C(=O)/C(=C/c2cccnc2)C1	?	?	1.78µM*	3.16µM*	-91.6*	?
CC(=O)C1CCC2C3CC=C4CC(SC(=N)N)CCC4(C)C3CCC12C (stereo unspecified)	15.8µM*	?	11.2µM*	0.0%	9.4	?
O=C(CSc1nnc(-c2ccncc2)o1)NCc1ccccc1Cl	-7.0%	-2.0%	-27.8%	-4.6%	-14.7	i
Cn1c(=O)c2c(nc(SCCN3CCOCC3)n2Cc2ccccc2)n(C)c1=O	-9.6%	-11.1%	1.12µM*	-22.5%	-11.0	-19.1%
O=C(O)C1CCCC2CN3CCc4c([nH]c5ccccc45)C3C(O)C21 (stereo unspecified)	9.5%	0.8%[46.1 µM]	25.1%[46.1 µM]	13.3%	-71.6*	i
CCN(CC)c1ccc(/C=N/Nc2nc(C)cc(=O)[nH]2)c(O)c1	?	0.82µM*	0.517µM*	15.2%	-98.5*	0.891µM*
O=C(CSc1nncn2c1cc1sccc12)Nc1ccccc1C(F)(F)F	-3.5%	7.9%[46.1 µM]	.	-11.2%	-72.7*	-6.2%
CN1CC(=O)NC1=N	16.4%	.	.	2.9%	.	4.4%
COc1ccc(N2C(=O)CC(c3ccccc3)C2=O)cc1 (stereo unspecified)	-11.0%	-5.1%	1.8%	-10.9%	3.0	-11.8%
CN(C)c1ccc(NC(=O)c2cnsn2)cc1	1.8%	7.08µM*	?	-58.2%	-6.1	-9.0%
CNc1ccc2ncc(-c3cccc(C(=O)N(C)C)c3)n2n1	-18.1%	.	.	-3.7%	-75.2*	0.3%
COc1ccc(/C=N/NC(=O)CCn2cnc3ccccc32)cc1	-9.7%	-26.3%	-0.3%[14.2 µM]	7.5%	-1.3	i
O=C(Oc1ccc(Cl)c2cccnc12)N1CCOCC1	-17.1%	-1.2%	1.0%	6.1%	65.3	i
Cn1nc(-c2ccccc2)c(CO)c1Oc1cccc(C(F)(F)F)c1	-18.4%	-18.9%	16.9%[46.1 µM]	?	-3.8	-23.4%
COC(=O)[C@@H]1CCCN1Cc1ccc2c(c1)CN(Cc1ccccc1C)CCO2	-2.6%	.	.	-10.1%	.	-13.9%
Cc1ccc(S(=O)(=O)CC(O)COc2ccc(C#N)cc2)cc1 (stereo unspecified)	-4.9%	-2.0%	-15.7%[46.1 µM]	-7.9%	-69.5*	-17.0%

Assay outcomes as filed in PubChem.
